# Results reported in paper PMC11062922 (Nature Chemical Biology, 2023).
# Read-outs that look alike come from different tables or passages of the source.
# Tests used:
# TNIK = details: read-out: apparent Kd, n = 1
# ULK3 = details: read-out: apparent Kd, n = 1
# [1] = compound concentrations:100 nM and 1000 nM (sheet 'Lestaurtinib' of Supplementary Table 1),run:Lestaurtinib_02896_R2,Plate:MR030
# [2] = compound concentrations:100 nM and 1000 nM (sheet 'Lestaurtinib' of Supplementary Table 1),run:Lestaurtinib_02896_R3,Plate:MR030
# [3] = compound concentrations:100 nM and 1000 nM (sheet 'Lestaurtinib' of Supplementary Table 1),run:Lestaurtinib_03252_R1,Plate:MR032
# [4] = compound concentrations:100 nM and 1000 nM (sheet 'Lestaurtinib' of Supplementary Table 1),run:Lestaurtinib_03260_R1,Plate:MR033
substance,measurement,setting,value
Lestaurtinib,potency estimated from few doses,"TNIK; compound concentrations:100 nM and 1000 nM (sheet 'Lestaurtinib' of Supplementary Table 1),run:Lestaurtinib_02795_R2,Plate:MR022",154 nM
same,potency estimated from few doses,"TNIK; compound concentrations:100 nM and 1000 nM (sheet 'Lestaurtinib' of Supplementary Table 1),run:Lestaurtinib_02795_R3,Plate:MR022",504 nM
same,potency estimated from few doses,"TNIK; compound concentrations:100 nM and 1000 nM (sheet 'Lestaurtinib' of Supplementary Table 1),run:Lestaurtinib_02802_R1,Plate:MR029",121 nM
same,potency estimated from few doses,"TNIK; compound concentrations:100 nM and 1000 nM (sheet 'Lestaurtinib' of Supplementary Table 1),run:Lestaurtinib_02802_R2,Plate:MR029",141 nM
same,potency estimated from few doses,"TNIK; compound concentrations:100 nM and 1000 nM (sheet 'Lestaurtinib' of Supplementary Table 1),run:Lestaurtinib_02896_R1,Plate:MR030",444 nM
same,potency estimated from few doses,TNIK; [1],356 nM
same,potency estimated from few doses,TNIK; [2],484 nM
same,potency estimated from few doses,"TNIK; compound concentrations:100 nM and 1000 nM (sheet 'Lestaurtinib' of Supplementary Table 1),run:Lestaurtinib_03172_R2,Plate:MR031",157 nM
same,potency estimated from few doses,"TNIK; compound concentrations:100 nM and 1000 nM (sheet 'Lestaurtinib' of Supplementary Table 1),run:Lestaurtinib_03172_R3,Plate:MR031",561 nM
same,potency estimated from few doses,TNIK; [3],143 nM
same,potency estimated from few doses,TNIK; [4],428 nM
same,potency estimated from few doses,"TNIK; compound concentrations:100 nM and 1000 nM (sheet 'Lestaurtinib' of Supplementary Table 1),run:Lestaurtinib_03260_R2,Plate:MR033",808 nM
same,potency estimated from few doses,"TNIK; compound concentrations:100 nM and 1000 nM (sheet 'Lestaurtinib' of Supplementary Table 1),run:Lestaurtinib_03260_R3,Plate:MR033",717 nM
same,potency estimated from few doses,"ULK3; compound concentrations:100 nM and 1000 nM (sheet 'Lestaurtinib' of Supplementary Table 1),run:Lestaurtinib_02339_R1,Plate:MR001",270 nM
same,potency estimated from few doses,"ULK3; compound concentrations:100 nM and 1000 nM (sheet 'Lestaurtinib' of Supplementary Table 1),run:Lestaurtinib_02339_R3,Plate:MR001",265 nM
same,potency estimated from few doses,"ULK3; compound concentrations:100 nM and 1000 nM (sheet 'Lestaurtinib' of Supplementary Table 1),run:Lestaurtinib_02364_R1,Plate:MR002",301 nM
same,potency estimated from few doses,"ULK3; compound concentrations:100 nM and 1000 nM (sheet 'Lestaurtinib' of Supplementary Table 1),run:Lestaurtinib_02364_R2,Plate:MR002",295 nM
same,potency estimated from few doses,"ULK3; compound concentrations:100 nM and 1000 nM (sheet 'Lestaurtinib' of Supplementary Table 1),run:Lestaurtinib_02367_R1,Plate:MR003",146 nM
same,potency estimated from few doses,"ULK3; compound concentrations:100 nM and 1000 nM (sheet 'Lestaurtinib' of Supplementary Table 1),run:Lestaurtinib_02367_R2,Plate:MR003",218 nM
same,potency estimated from few doses,"ULK3; compound concentrations:100 nM and 1000 nM (sheet 'Lestaurtinib' of Supplementary Table 1),run:Lestaurtinib_02367_R3,Plate:MR003",228 nM
same,potency estimated from few doses,"ULK3; compound concentrations:100 nM and 1000 nM (sheet 'Lestaurtinib' of Supplementary Table 1),run:Lestaurtinib_02381_R1,Plate:MR004",154 nM
same,potency estimated from few doses,"ULK3; compound concentrations:100 nM and 1000 nM (sheet 'Lestaurtinib' of Supplementary Table 1),run:Lestaurtinib_02407_R1,Plate:MR005",137 nM
same,potency estimated from few doses,"ULK3; compound concentrations:100 nM and 1000 nM (sheet 'Lestaurtinib' of Supplementary Table 1),run:Lestaurtinib_02422_R1,Plate:MR006",113 nM
same,potency estimated from few doses,"ULK3; compound concentrations:100 nM and 1000 nM (sheet 'Lestaurtinib' of Supplementary Table 1),run:Lestaurtinib_02422_R2,Plate:MR006",60.5 nM
same,potency estimated from few doses,"ULK3; compound concentrations:100 nM and 1000 nM (sheet 'Lestaurtinib' of Supplementary Table 1),run:Lestaurtinib_02422_R3,Plate:MR006",134 nM
same,potency estimated from few doses,"ULK3; compound concentrations:100 nM and 1000 nM (sheet 'Lestaurtinib' of Supplementary Table 1),run:Lestaurtinib_02437_R1,Plate:MR007",239 nM
same,potency estimated from few doses,"ULK3; compound concentrations:100 nM and 1000 nM (sheet 'Lestaurtinib' of Supplementary Table 1),run:Lestaurtinib_02437_R2,Plate:MR007",253 nM
same,potency estimated from few doses,"ULK3; compound concentrations:100 nM and 1000 nM (sheet 'Lestaurtinib' of Supplementary Table 1),run:Lestaurtinib_02437_R3,Plate:MR007",22.5 nM
same,potency estimated from few doses,"ULK3; compound concentrations:100 nM and 1000 nM (sheet 'Lestaurtinib' of Supplementary Table 1),run:Lestaurtinib_02438_R2,Plate:MR008",236 nM
same,potency estimated from few doses,"ULK3; compound concentrations:100 nM and 1000 nM (sheet 'Lestaurtinib' of Supplementary Table 1),run:Lestaurtinib_02438_R3,Plate:MR008",286 nM
same,potency estimated from few doses,"ULK3; compound concentrations:100 nM and 1000 nM (sheet 'Lestaurtinib' of Supplementary Table 1),run:Lestaurtinib_02443_R1,Plate:MR009",231 nM
same,potency estimated from few doses,"ULK3; compound concentrations:100 nM and 1000 nM (sheet 'Lestaurtinib' of Supplementary Table 1),run:Lestaurtinib_02443_R2,Plate:MR009",239 nM
same,potency estimated from few doses,"ULK3; compound concentrations:100 nM and 1000 nM (sheet 'Lestaurtinib' of Supplementary Table 1),run:Lestaurtinib_02443_R3,Plate:MR009",196 nM
same,potency estimated from few doses,"ULK3; compound concentrations:100 nM and 1000 nM (sheet 'Lestaurtinib' of Supplementary Table 1),run:Lestaurtinib_02473_R1,Plate:MR010",232 nM
same,potency estimated from few doses,"ULK3; compound concentrations:100 nM and 1000 nM (sheet 'Lestaurtinib' of Supplementary Table 1),run:Lestaurtinib_02473_R2,Plate:MR010",253 nM
same,potency estimated from few doses,"ULK3; compound concentrations:100 nM and 1000 nM (sheet 'Lestaurtinib' of Supplementary Table 1),run:Lestaurtinib_02482_R1,Plate:MR011",240 nM
same,potency estimated from few doses,"ULK3; compound concentrations:100 nM and 1000 nM (sheet 'Lestaurtinib' of Supplementary Table 1),run:Lestaurtinib_02482_R2,Plate:MR011",244 nM
same,potency estimated from few doses,"ULK3; compound concentrations:100 nM and 1000 nM (sheet 'Lestaurtinib' of Supplementary Table 1),run:Lestaurtinib_02482_R3,Plate:MR011",219 nM
same,potency estimated from few doses,"ULK3; compound concentrations:100 nM and 1000 nM (sheet 'Lestaurtinib' of Supplementary Table 1),run:Lestaurtinib_02487_R1,Plate:MR012",144 nM
same,potency estimated from few doses,"ULK3; compound concentrations:100 nM and 1000 nM (sheet 'Lestaurtinib' of Supplementary Table 1),run:Lestaurtinib_02487_R2,Plate:MR012",219 nM
same,potency estimated from few doses,"ULK3; compound concentrations:100 nM and 1000 nM (sheet 'Lestaurtinib' of Supplementary Table 1),run:Lestaurtinib_02487_R3,Plate:MR012",250 nM
same,potency estimated from few doses,"ULK3; compound concentrations:100 nM and 1000 nM (sheet 'Lestaurtinib' of Supplementary Table 1),run:Lestaurtinib_02496_R1,Plate:MR013",131 nM
same,potency estimated from few doses,"ULK3; compound concentrations:100 nM and 1000 nM (sheet 'Lestaurtinib' of Supplementary Table 1),run:Lestaurtinib_02496_R2,Plate:MR013",165 nM
same,potency estimated from few doses,"ULK3; compound concentrations:100 nM and 1000 nM (sheet 'Lestaurtinib' of Supplementary Table 1),run:Lestaurtinib_02496_R3,Plate:MR013",254 nM
same,potency estimated from few doses,"ULK3; compound concentrations:100 nM and 1000 nM (sheet 'Lestaurtinib' of Supplementary Table 1),run:Lestaurtinib_02566_R1,Plate:MR014",153 nM
same,potency estimated from few doses,"ULK3; compound concentrations:100 nM and 1000 nM (sheet 'Lestaurtinib' of Supplementary Table 1),run:Lestaurtinib_02566_R3,Plate:MR014",242 nM
same,potency estimated from few doses,"ULK3; compound concentrations:100 nM and 1000 nM (sheet 'Lestaurtinib' of Supplementary Table 1),run:Lestaurtinib_02572_R3,Plate:MR015",329 nM
same,potency estimated from few doses,"ULK3; compound concentrations:100 nM and 1000 nM (sheet 'Lestaurtinib' of Supplementary Table 1),run:Lestaurtinib_02577_R2,Plate:MR016",271 nM
same,potency estimated from few doses,"ULK3; compound concentrations:100 nM and 1000 nM (sheet 'Lestaurtinib' of Supplementary Table 1),run:Lestaurtinib_02577_R3,Plate:MR016",224 nM
same,potency estimated from few doses,"ULK3; compound concentrations:100 nM and 1000 nM (sheet 'Lestaurtinib' of Supplementary Table 1),run:Lestaurtinib_02584_R1,Plate:MR017",232 nM
same,potency estimated from few doses,"ULK3; compound concentrations:100 nM and 1000 nM (sheet 'Lestaurtinib' of Supplementary Table 1),run:Lestaurtinib_02584_R2,Plate:MR017",261 nM
same,potency estimated from few doses,"ULK3; compound concentrations:100 nM and 1000 nM (sheet 'Lestaurtinib' of Supplementary Table 1),run:Lestaurtinib_02584_R3,Plate:MR017",254 nM
same,potency estimated from few doses,"ULK3; compound concentrations:100 nM and 1000 nM (sheet 'Lestaurtinib' of Supplementary Table 1),run:Lestaurtinib_02601_R1,Plate:MR018",290 nM
same,potency estimated from few doses,"ULK3; compound concentrations:100 nM and 1000 nM (sheet 'Lestaurtinib' of Supplementary Table 1),run:Lestaurtinib_02601_R2,Plate:MR018",271 nM
same,potency estimated from few doses,"ULK3; compound concentrations:100 nM and 1000 nM (sheet 'Lestaurtinib' of Supplementary Table 1),run:Lestaurtinib_02601_R3,Plate:MR018",297 nM
same,potency estimated from few doses,"ULK3; compound concentrations:100 nM and 1000 nM (sheet 'Lestaurtinib' of Supplementary Table 1),run:Lestaurtinib_02624_R2,Plate:MR020",258 nM
same,potency estimated from few doses,"ULK3; compound concentrations:100 nM and 1000 nM (sheet 'Lestaurtinib' of Supplementary Table 1),run:Lestaurtinib_02624_R3,Plate:MR020",269 nM
same,potency estimated from few doses,"ULK3; compound concentrations:100 nM and 1000 nM (sheet 'Lestaurtinib' of Supplementary Table 1),run:Lestaurtinib_02724_R1,Plate:MR021",243 nM
same,potency estimated from few doses,"ULK3; compound concentrations:100 nM and 1000 nM (sheet 'Lestaurtinib' of Supplementary Table 1),run:Lestaurtinib_02724_R2,Plate:MR021",220 nM
same,potency estimated from few doses,"ULK3; compound concentrations:100 nM and 1000 nM (sheet 'Lestaurtinib' of Supplementary Table 1),run:Lestaurtinib_02741_R1,Plate:MR023",268 nM
same,potency estimated from few doses,"ULK3; compound concentrations:100 nM and 1000 nM (sheet 'Lestaurtinib' of Supplementary Table 1),run:Lestaurtinib_02748_R1,Plate:MR024",144 nM
same,potency estimated from few doses,"ULK3; compound concentrations:100 nM and 1000 nM (sheet 'Lestaurtinib' of Supplementary Table 1),run:Lestaurtinib_02748_R2,Plate:MR024",132 nM
same,potency estimated from few doses,"ULK3; compound concentrations:100 nM and 1000 nM (sheet 'Lestaurtinib' of Supplementary Table 1),run:Lestaurtinib_02752_R1,Plate:MR025",260 nM
same,potency estimated from few doses,"ULK3; compound concentrations:100 nM and 1000 nM (sheet 'Lestaurtinib' of Supplementary Table 1),run:Lestaurtinib_02765_R1,Plate:MR026",320 nM
same,potency estimated from few doses,"ULK3; compound concentrations:100 nM and 1000 nM (sheet 'Lestaurtinib' of Supplementary Table 1),run:Lestaurtinib_02765_R3,Plate:MR026",304 nM
same,potency estimated from few doses,"ULK3; compound concentrations:100 nM and 1000 nM (sheet 'Lestaurtinib' of Supplementary Table 1),run:Lestaurtinib_02768_R1,Plate:MR028",240 nM
same,potency estimated from few doses,"ULK3; compound concentrations:100 nM and 1000 nM (sheet 'Lestaurtinib' of Supplementary Table 1),run:Lestaurtinib_02768_R3,Plate:MR028",206 nM
same,potency estimated from few doses,"ULK3; compound concentrations:100 nM and 1000 nM (sheet 'Lestaurtinib' of Supplementary Table 1),run:Lestaurtinib_02802_R3,Plate:MR029",237 nM
same,potency estimated from few doses,ULK3; [1],236 nM
same,potency estimated from few doses,ULK3; [2],158 nM
same,potency estimated from few doses,"ULK3; compound concentrations:100 nM and 1000 nM (sheet 'Lestaurtinib' of Supplementary Table 1),run:Lestaurtinib_03172_R1,Plate:MR031",259 nM
same,potency estimated from few doses,ULK3; [3],261 nM
same,potency estimated from few doses,ULK3; [4],314 nM
